The values below come from PubChem BioAssay (Tox21).

Assay [1] is described as follows: Nuclear factor erythroid 2-related factor 2/antioxidant responsive element (Nrf2/ARE) small molecule agonists: qHTS cell viability counter screen in human keratinocytes (AID 1919968; active = well fitted curve in the direction sought with a large enough effect in the repeat runs; an effect the other way counts as inactive or inconclusive; note: nearly all actives have a fitted effect of over 55% in size; note: potency is the fitted concentration of half-maximal effect). The essentials:
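KeratinoSens HaCaT cells, 1,500/well, preincubated 5 h, then exposed to compounds in DMSO for 23 h at 37 C/5% CO2. Viability read as CellTiter-Fluor fluorescence after 1 h, in the same wells as the ARE-luciferase read.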
(In qHTS, concentration-response curves come from the screen itself.)

Assay [2] is described as follows: Nuclear factor erythroid 2-related factor 2/antioxidant responsive element (Nrf2/ARE) small molecule agonists: luciferase reporter gene qHTS assay in human keratinocytes (AID 1919969). Note: nearly all actives have a fitted effect of over 35% in size. Note: potency is the fitted concentration of half-maximal effect. A general note: A reporter such as luciferase makes a cellular process visible.
For assay [3], the target named is Gonadotropin-releasing hormone receptor (Homo sapiens) (UniProt P30968). Kind of assay: Human gonadotropin-releasing hormone receptor (GnRHR) small molecule agonists, calcium flux assay in GnRHR-HEK293 cells (AID 1920063). Note: nearly all actives have a fitted effect of over 35% in size. The essentials:
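HEK293 cells stably expressing human GnRHR were dye-loaded for 1 h at 37 C. Compound was added in agonist mode and fluorescence (Ex/Em 480/540) recorded kinetically for 3 min. Fifteen concentrations, triplicates.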
(In general: Calcium flux is commonly read through the fluorescence of an indicator in the cells.)

Assay [4] deals with KiSS-1 receptor (Homo sapiens) (UniProt Q969F8). Put plainly: Human kisspeptin (KISS1R) small molecule agonists, calcium flux assay in KISS1R-HEK293 cells (AID 1920064; active = well fitted curve in the direction sought with a large enough effect in the repeat runs; an effect the other way counts as inactive or inconclusive). Summed up:
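HEK293 cells stably expressing human KISS1R were loaded with calcium dye for 1 h at 37 C, then given compound; fluorescence (Ex/Em 480/540) was read kinetically for 3 min. Fifteen concentrations, triplicate.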

Assay [5] can be described thus: G protein-coupled receptor (GPCR) small molecule agonists, calcium flux assay: HEK293 wild type cell line counter screen (AID 1920065). The essentials:
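Wild-type HEK293 cells plated 18 h, loaded with calcium dye 1 h at 37 C, then compounds added in agonist mode (ATP as positive control). Kinetic fluorescence Ex/Em 480/540 recorded 3 min at 1 sec intervals; 15 concentrations, triplicate.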

Assay [6] can be described thus: p53 small molecule agonists, cell-based qHTS assay with human liver microsomes (AID 1963577). Summed up:
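p53RE-bla reporter cells were pre-incubated 5 h at 37 C, then treated with compounds plus human liver microsomes (0.5 mg/mL final) and NADPH (0.5 mg/mL final) for 16 h at 37 C. Beta-lactamase activity was read by LiveBLAzer fluorescence after 2 h at room temperature.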

Assay [7] is described as follows: p53 small molecule agonists, cell-based qHTS assay with rat liver microsomes (AID 1963578). The essentials: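 p53RE-bla cells were exposed to compounds together with rat liver microsomes (0.5 mg/mL final) and NADPH (0.5 mg/mL final) for 16 h at 37 C, then read by LiveBLAzer beta-lactamase fluorescence after 2 h at room temperature.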
Assay [8] can be described thus: p53 small molecule agonists, cell-based qHTS assay with rat liver microsomes: qHTS cell viability counter screen (AID 1963580). Note: nearly all actives have a fitted effect of over 45% in size. The essentials: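 Viability is assessed in parallel with the p53 reporter read: HCT-116 p53RE-bla cells receive compounds plus rat microsomes and NADPH (0.5 mg/mL final apiece), incubate 16 h at 37 C, and then CellTiter-Glo luminescence is recorded.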

Assay [9] is described as follows: p53 small molecule agonists, cell-based qHTS assay: qHTS cell viability counter screen (AID 1963581). Note: nearly all actives have a fitted effect of over 45% in size. Summed up:
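p53RE-bla HCT-116 cells, compounds added 5 h after plating and incubated 16 h at 37 C. Cytotoxicity measured in the same wells as intracellular ATP by CellTiter-Glo luminescence after 30 min at room temperature.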

Assay [10] addresses 5-hydroxytryptamine receptor 2A (Homo sapiens) (UniProt P28223). Kind of assay: 5-hydroxytryptamine receptor 2A (HTR2A) small molecule agonists, cell-based qHTS assay (AID 1963587). Note: nearly all actives have a fitted effect of over 30% in size. Summed up: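 CHO cells stably expressing human HTR2A, plated 18 h, loaded with calcium dye 1 h at 37 C. Agonist mode: compounds added and intracellular calcium fluorescence recorded kinetically for 2 min at 1 sec intervals.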

Assay [11] addresses Muscarinic acetylcholine receptor M1 (Homo sapiens) (UniProt P11229). Put plainly: Cholinergic receptor muscarinic 1 (CHRM1) small molecule antagonists, cell-based qHTS assay (AID 1963588). Note: nearly all actives have a fitted effect of over 40% in size. Summed up:
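CHRM1-CHO calcium-flux assay, antagonist mode. Cells were seeded 18 h, dye-loaded 1 h at 37 C and given compound for 5 min at RT, then acetylcholine was added at 50nM. FDSS fluorescence was read 3 min; 15 concentrations, three runs.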

For assay [12] the target is unchanged. Put plainly: Cholinergic receptor muscarinic 1 (CHRM1) small molecule agonists, cell-based qHTS assay (AID 1963589). Note: nearly all actives have a fitted effect of over 35% in size. The essentials: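 CHO cells stably expressing human CHRM1 were loaded with calcium dye for 1 h at 37 C, then compound was added in agonist mode. Intracellular calcium fluorescence was followed kinetically at 1 s intervals. Fifteen concentrations were tested in three independent runs.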

The nature of assay [13]: cAMP Responsive Elements (CRE) small molecule agonists, cell-based qHTS assay (AID 1963590). The essentials:
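CRE-bla HEK 293T cells, 2,000/well in DMEM with 10% dialyzed FBS and 25 mM HEPES, pre-incubated 18 h at 37 C, then exposed to compound 3 h at 37 C. Beta-lactamase reporter read with LiveBLAzer B/G FRET substrate after 2 h at room temperature.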

In assay [14] the target is Beta-2 adrenergic receptor (Homo sapiens) (UniProt P07550). Put plainly: Adrenergic beta2 receptor (ADRB2) small molecule antagonists, cell-based qHTS assay (AID 1963592). Note: series mostly up to about 92 µM; nearly all actives have a fitted effect of over 50% in size. Summed up:
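Cells (CHO, stable ADRB2 overexpression) incubated 18-20hr at 37C; compounds added from DMSO; agonist mix (1nM isoproterenol, 100uM IBMX, 25uM Ro-20-1724) added; 0.5hr RT; d2-cAMP and anti-cAMP-cryptate added; 1hr RT; 665/615 nm read.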

For assay [15] the target is unchanged. Put plainly: Adrenergic beta2 receptor (ADRB2) small molecule agonists, cell-based qHTS assay (AID 1963593).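 Note: CHO cells stably overexpressing human ADRB2.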 The essentials: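 CHO cells stably over-expressing ADRB2 were plated overnight at 37C, then dosed with compounds plus a stimulation mix containing 100uM IBMX and 25uM Ro-20-1724 for 0.5hr at room temperature. cAMP was measured by HTRF competition, 1hr.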

Assay [16] has as its target D(2) dopamine receptor (Homo sapiens) (UniProt P14416). Kind of assay: Dopamine D2 receptor (DRD2) small molecule agonists, cell-based qHTS assay (AID 1963594). Note: nearly all actives have a fitted effect of over 35% in size. The essentials:
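HEK293 cells stably expressing human DRD2, pre-treated with PDE inhibitor Ro20-1724 (0.1 mM final) and compound 10 min at room temperature, then stimulated with NKH477 (200nM […]) for 30 min. cAMP read by HTRF (665/620 nm).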

The target is the same in assay [17]. Kind of assay: Dopamine D2 receptor (DRD2) small molecule antagonists, cell-based qHTS assay (AID 1963595; active = well fitted inhibition curve with a large enough effect in the signal ratio in the repeat runs, with a control signal flat; the % refers to the signal ratio). The essentials: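 HTRF cAMP read-out at 665 and 620 nm emission (340 nm excitation). Antagonist mode: compounds were tested against 12 nM quinpirole in DRD2-HEK293 cells, with 200 nM NKH477 raising cAMP and 0.1 mM Ro20-1724 blocking its breakdown.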
Assay [18] is described as follows: p53 small molecule agonists, cell-based qHTS assay (AID 1963582; active = well fitted activation curve with a large enough effect in the signal ratio in the repeat runs, not every such curve was filed as active; the % refers to the signal ratio). The essentials: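 p53RE-bla reporter cells, compounds added in DMSO after 5 h plating, incubated 16 h at 37 C. Beta-lactamase read via 2 h room-temperature LiveBLAzer B/G FRET substrate, fluorescence intensity.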
Assay [19] has as its target 5-hydroxytryptamine receptor 2A (Homo sapiens) (UniProt P28223). Kind of assay: 5-hydroxytryptamine receptor 2A (HTR2A) small molecule antagonists, cell-based qHTS assay (AID 1963586). Note: nearly all actives have a fitted effect of over 45% in size. Summed up:
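Antagonist-mode intracellular calcium assay: DOI (4 nM) added after 5 min compound pre-incubation at room temperature to dye-loaded HTR2A-CHO cells. Fluorescence followed for 3 min, sampled every second.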

The nature of assay [20]: cAMP Responsive Elements (CRE) small molecule antagonists, cell-based qHTS assay (AID 1963591; active = well fitted inhibition curve with a large enough effect in the signal ratio in the repeat runs, not every such curve was filed as active; the % refers to the signal ratio). The essentials: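 CRE-bla HEK293T cells plated 18 h, then given compound plus NKH477 at 0.25 uM final for 3 h at 37C. Beta-lactamase reporter read with LiveBLAzer B/G FRET substrate after 2 h at room temperature.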

The structures appear in SMILES notation. A number with no mark means an inactive call. Inconclusive results are not listed. Activity calls are given as the source filed them. Unless noted, calls come from the whole dose curve.

Sequence of Beta-2 adrenergic receptor (Homo sapiens) (P07550 whole entry, looked up): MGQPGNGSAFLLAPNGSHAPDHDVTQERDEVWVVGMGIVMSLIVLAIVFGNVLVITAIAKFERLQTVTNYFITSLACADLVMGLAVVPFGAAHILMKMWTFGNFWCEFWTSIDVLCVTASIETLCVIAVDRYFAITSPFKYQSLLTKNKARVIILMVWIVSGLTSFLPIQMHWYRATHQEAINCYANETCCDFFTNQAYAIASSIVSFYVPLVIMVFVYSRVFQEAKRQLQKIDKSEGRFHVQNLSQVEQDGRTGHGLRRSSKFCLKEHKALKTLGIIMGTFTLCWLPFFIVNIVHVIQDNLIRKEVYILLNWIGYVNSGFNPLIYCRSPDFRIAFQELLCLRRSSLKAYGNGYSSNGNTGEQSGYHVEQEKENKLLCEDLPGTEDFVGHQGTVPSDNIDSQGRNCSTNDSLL
Sequence of D(2) dopamine receptor (Homo sapiens) (P14416 whole entry, looked up): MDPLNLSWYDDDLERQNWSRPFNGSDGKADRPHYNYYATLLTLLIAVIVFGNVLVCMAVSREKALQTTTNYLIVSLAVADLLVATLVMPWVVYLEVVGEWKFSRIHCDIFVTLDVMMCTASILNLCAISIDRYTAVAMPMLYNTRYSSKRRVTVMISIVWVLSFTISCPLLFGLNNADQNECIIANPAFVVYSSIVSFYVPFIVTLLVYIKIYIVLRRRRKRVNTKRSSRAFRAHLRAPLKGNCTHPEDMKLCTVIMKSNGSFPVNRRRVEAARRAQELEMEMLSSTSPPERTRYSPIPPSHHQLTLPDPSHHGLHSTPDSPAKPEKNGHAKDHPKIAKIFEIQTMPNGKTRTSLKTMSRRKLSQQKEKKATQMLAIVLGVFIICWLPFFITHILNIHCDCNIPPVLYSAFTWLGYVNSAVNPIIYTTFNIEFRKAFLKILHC
Sequence of Gonadotropin-releasing hormone receptor (Homo sapiens) (P30968 whole entry, looked up): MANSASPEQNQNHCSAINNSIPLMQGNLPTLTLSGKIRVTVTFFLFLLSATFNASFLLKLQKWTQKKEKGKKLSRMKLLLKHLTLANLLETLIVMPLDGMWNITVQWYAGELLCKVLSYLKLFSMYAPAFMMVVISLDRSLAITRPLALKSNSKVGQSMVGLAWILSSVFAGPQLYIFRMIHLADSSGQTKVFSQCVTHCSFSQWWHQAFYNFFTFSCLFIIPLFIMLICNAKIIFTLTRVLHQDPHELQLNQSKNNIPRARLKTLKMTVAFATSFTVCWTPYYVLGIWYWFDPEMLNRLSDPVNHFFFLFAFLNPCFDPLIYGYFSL
Sequence of 5-hydroxytryptamine receptor 2A (Homo sapiens) (P28223 whole entry, looked up): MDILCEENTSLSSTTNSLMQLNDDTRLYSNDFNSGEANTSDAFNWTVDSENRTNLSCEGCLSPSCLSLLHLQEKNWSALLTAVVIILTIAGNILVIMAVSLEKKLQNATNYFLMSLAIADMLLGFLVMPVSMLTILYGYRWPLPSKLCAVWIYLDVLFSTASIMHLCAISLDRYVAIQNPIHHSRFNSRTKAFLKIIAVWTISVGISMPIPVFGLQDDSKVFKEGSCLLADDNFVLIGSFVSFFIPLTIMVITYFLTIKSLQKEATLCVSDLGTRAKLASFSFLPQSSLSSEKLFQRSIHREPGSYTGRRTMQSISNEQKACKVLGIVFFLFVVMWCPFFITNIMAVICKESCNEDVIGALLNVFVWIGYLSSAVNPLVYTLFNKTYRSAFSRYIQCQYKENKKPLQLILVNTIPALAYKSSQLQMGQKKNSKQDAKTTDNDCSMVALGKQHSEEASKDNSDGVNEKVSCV
Sequence of Muscarinic acetylcholine receptor M1 (Homo sapiens) (P11229 whole entry, looked up): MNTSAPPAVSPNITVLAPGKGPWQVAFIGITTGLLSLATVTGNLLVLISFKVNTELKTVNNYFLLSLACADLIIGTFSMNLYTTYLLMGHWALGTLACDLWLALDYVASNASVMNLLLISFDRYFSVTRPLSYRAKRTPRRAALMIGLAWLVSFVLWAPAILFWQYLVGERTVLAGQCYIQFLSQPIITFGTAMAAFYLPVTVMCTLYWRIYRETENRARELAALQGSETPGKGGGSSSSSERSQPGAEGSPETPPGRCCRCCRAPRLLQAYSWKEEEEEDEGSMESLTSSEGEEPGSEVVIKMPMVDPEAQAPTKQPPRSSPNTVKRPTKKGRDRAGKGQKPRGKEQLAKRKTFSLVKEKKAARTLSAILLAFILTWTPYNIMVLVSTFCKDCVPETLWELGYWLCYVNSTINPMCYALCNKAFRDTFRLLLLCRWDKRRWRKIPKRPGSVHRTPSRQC
Sequence of KiSS-1 receptor (Homo sapiens) (Q969F8 whole entry, looked up): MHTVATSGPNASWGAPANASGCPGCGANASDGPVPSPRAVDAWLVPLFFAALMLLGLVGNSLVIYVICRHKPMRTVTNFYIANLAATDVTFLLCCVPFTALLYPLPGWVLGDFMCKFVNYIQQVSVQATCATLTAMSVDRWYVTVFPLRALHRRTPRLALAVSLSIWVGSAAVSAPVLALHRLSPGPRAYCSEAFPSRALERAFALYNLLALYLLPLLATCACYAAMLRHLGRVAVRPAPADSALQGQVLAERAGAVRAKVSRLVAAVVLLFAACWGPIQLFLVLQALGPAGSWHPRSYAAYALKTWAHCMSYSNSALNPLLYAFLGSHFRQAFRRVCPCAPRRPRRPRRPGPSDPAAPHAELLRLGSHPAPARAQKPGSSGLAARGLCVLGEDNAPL

As to `CCN(CC)CCOC(=O)C(Cc1cccc2ccccc12)CC1CCCO1` (stereo unspecified), the Potency result in assay [1], in [2], in [3], in assay [6], in [7] and in [8] was “inactive” throughout. Further, the Potency result in assay [9], in assay [10], in assay [11], in assay [12], in assay [13] and in [14] was “inactive” in each case. For the same compound, the Potency result in assay [15], in assay [16] and in assay [17] was “inactive” throughout. The outcome in assay [4] and in [5] was inactive.

On to `CN1CCN(N)CC1`, for which the Potency entry in assay [1], in assay [2], in assay [3], in [6], in assay [7] and in [8] was “inactive” throughout. In addition, the Potency result in assay [18], in [19], in assay [10], in assay [11], in assay [12] and in assay [13] was “inactive” in each case. Also, the Potency entry in [20], in [14], in [15] and in assay [16] was “inactive” throughout. Further, the outcome in assay [4] and in assay [5] was inactive.

`O=C(Nc1ccccc1)c1ccccc1O`: the Potency entry in [1], in [3], in assay [6], in [7], in [8] and in [9] was “inactive” each time. Also, the Potency result in assay [18], in assay [10], in assay [11], in assay [13], in assay [20] and in [16] was “inactive” in each case. In addition, in assay [17], the Potency entry is “inactive”. The Potency in [2] is 61.1 µM (active). Besides, the outcome in assay [4] and in assay [5] was inactive.

Take `NC(=O)N(O)[C@@H]1C=C[C@H](Oc2cccc(Oc3ccc(F)cc3)c2)C1`: the Potency result in assay [1], in [3], in assay [6], in assay [7], in assay [8] and in assay [9] was “inactive” each time. The Potency entry in [19], in assay [10], in assay [11], in assay [14] and in assay [17] was “inactive” throughout. For the same compound, the Potency in [2] was 61.1 µM (active). The outcome in assay [4] and in [5] was inactive.

As to `Cc1ccc(-n2[nH]c(C)c(N=Nc3cccc(-c4cccc(C(=O)O)c4)c3O)c2=O)cc1C`, the Potency in assay [1] is 26.6 µM (active). For the same compound, the Potency entry in [2], in assay [3], in [6], in [7], in assay [8] and in assay [9] was “inactive” throughout. The Potency result in assay [10], in assay [11], in [12], in [20], in assay [14] and in assay [16] was “inactive” each time. Further, in assay [17], the Potency entry is “inactive”. Further, the outcome in assay [4] and in assay [5] was inactive.

For `COc1cc(NS(=O)(=O)c2ccc(N)cc2)nc(OC)n1`, the Potency entry in [1], in assay [2], in assay [3], in assay [6], in [7] and in [8] was “inactive” throughout. In addition, the Potency entry in assay [9], in [18], in [13], in [20], in assay [14] and in assay [16] was “inactive” each time. For the same compound, the Potency entry in assay [17] is “inactive”. Besides, the outcome in assay [4] and in [5] was inactive.

On to `Nc1ccc(S(=O)(=O)NC(=O)c2ccccc2)cc1`, for which the Potency result in [1], in assay [2], in assay [3], in [6], in [7] and in [8] was “inactive” each time. The Potency entry in assay [9], in assay [18], in [13], in assay [20], in assay [14] and in assay [16] was “inactive” in each case. Also, the Potency result in assay [17] was “inactive”. For the same compound, the result in assay [4] and in assay [5] was inactive.
